DT40 TDP1 no CPT – qHTS for Inhibitors of human tyrosyl-DNA phosphodiesterase 1 (TDP1): qHTS in cells in absence of CPT; DT40 Tdp1-/- hTDP1 cells, no CPT, ATP luminescence, 48 h; Potency, µM (highest dose often 46.2 µM), for the others: at the top dose activity change, negative = growth inhibition, hits mostly inhibitors; 15% of 420,000 active; AID 686978, 2013; further: potency means the concentration at half of the fitted maximal effect; nearly all actives have a fitted effect of over 55% in size
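Stably hTDP1-transfected Tdp1-null chicken DT40 cells were treated with library compounds minus camptothecin and grown for at least 48 hr at 37 °C, after which cellular ATP was quantified by luminescence.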
HT1080-NT tox – kills 2HG-producing HT-1080-NT fibrosarcoma cells; HT-1080-NT fibrosarcoma viability, CellTiter-Glo ATP luminescence, 48 h; Potency, µM (highest dose often 46.1 µM), for inactives: at the highest dose activity, negative = less viability, usual class: cytotoxic; 1.6% of 360,000 active;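 further: NT is the 2HG producing partner of a matched IDH1 knockdown line; potency means the concentration at half of the fitted maximal effect; 0% = DMSO-treated cells and -100% = media-only wells without cells; nearly all actives have a fitted effect of over 55% in size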
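Toxicity toward the 2HG-producing NT line was scored as %Activity, normalised to DMSO and no-cell wells, from CellTiter-Glo luminescence after 48 hours' treatment.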
HT1080 IDH1KD tx – toxicity to HT-1080 IDH1 knockdown cells (counter line) | 2% of 360,000 active | HT-1080 IDH1 knockdown viability, ATP luminescence, 48 h | Potency, µM (titrated, usually from 46.1 µM), for the others: top-dose activity, negative = toxicity, actives largely listed as cytotoxic;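 further: potency means the concentration at half of the fitted maximal effect; 0% = DMSO wells and -100% = cell-free medium wells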
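After a 2 h attachment period, IDH1KD HT-1080 cells took pin-transferred compound for 48 h at 37 °C; ATP-based luminescence after 10 min room-temperature reagent incubation reported viability.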
TDP1 cell CPT – growth inhibition of DT40 Tdp1-/-;hTDP1 cells with camptothecin (screen for TDP1 inhibitors); chicken DT40 Tdp1-/-;hTDP1 cells + 20 nM CPT, ATP luminescence, 48 h; Potency, µM (highest dose often 46.2 µM), for the others: at the top dose activity change, negative = growth inhibition, usual class: inhibitors; AID 686979; 12% of 420,000 active; further: potency means the concentration at half of the fitted maximal effect; nearly all actives have a fitted effect of over 55% in size
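Chicken DT40 Tdp1-/- cells stably complemented with human TDP1 were seeded at 400 cells/well in medium containing 20 nM camptothecin, exposed to pin-transferred compounds, and grown at 37 °C for at least 48 hr. Viability was read as ATP luminescence.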
IL1B secr inh – inflammasome signaling inhibition, IL-1 beta readout; 4.7% of 360,000 active; AID 743279; activity change, % at 57.5 µM; THP-1 LPS/ATP IL-1B secretion, AlphaLISA, 16 h; active compounds read low; in the data active means activity change below about -50%; inconclusive means mostly about -30% to -49%
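THP-1 cells pretreated 1 hr with compounds (up to 57.5 uM final), then stimulated with LPS (250 ng/mL final) plus ATP (1.25 mM final); secreted IL-1B measured by AlphaLISA after 16 hr, decreased signal indicating inhibition.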
Starred values were filed as active, the others as inactive; ? = inconclusive; / = not tested or not shown; [ ] = dose if it differs, or a comment. Sampled rows, rich in hits. Any-hit rate of the full collection: about 19%. Unless noted, the call rests on the fitted dose curve; in most records, active means well fitted curve in the direction sought with a large enough effect; inconclusive means small, poorly fitted or top-dose-only effect, or another doubt; inactive means no such curve, though single readings can be large; an effect the other way counts as inactive or inconclusive. Unless noted, on the % scale 0 is the no-effect control and ±100 the full control effect.

SMILES	DT40 TDP1 no CPT	HT1080-NT tox	HT1080 IDH1KD tx	TDP1 cell CPT	IL1B secr inh
COc1cc(NC(=O)Cn2cnc3c(SC)nc(N)nc32)cc(OC)c1OC	-18.5%	-0.2%	0.3%	-25.2%	9.1
Cc1cc(C)c(NS(=O)(=O)c2cc(-c3onc(C)c3C)ccc2C)c(C)c1	8.2µM*	/	/	13µM*	/
Cc1ccc(N2CCN(C(=O)c3cc4cc5ccc(C)cc5nc4s3)CC2C)cc1 (centres undefined)	-1.8%	/	/	0.1%	/
Cc1nc(N2CCN(C(=O)c3ccco3)CC2)c(C#N)c2c1CCCC2	?	16.0%	12.0%	0.2%	-84.2*
COc1ccc(S(=O)(=O)n2cnc(C)c2)cc1	-26.5%	10.8%	7.3%	-7.8%	-9.8
COc1ccccc1-c1nc(C#N)c(N2CCN(Cc3ccccc3)CC2)o1	23.1µM*	-17.6%	-2.4%	?	-16.7
CC(=O)COc1cccc2ccc(/C=C/c3ccc(Br)s3)nc12	?	-17.4%	-4.0%	20.6µM*	11.7
CC[n+]1c2ccccc2cc2ccccc21	-16.4%	/	/	-4.3%	/
CC1CCCC/C1=N\NC(=S)Nc1ccccc1 (centres undefined)	-2.8%	18.6%	1.4%	0.4%	-7.5
CCOc1ccc(Nc2cc(C)nc(N3CCOCC3)n2)cc1	?	-16.7%	-16.2%	-25.1%	1.7
O=C1c2cc(O)c(O)cc2OC(c2ccc(O)c(O)c2)C1O (centres undefined)	5.4%	15.3%	27.0%	1.3%	19.3
O=C(Oc1ccc(OC(=O)c2ccco2)c(S(=O)(=O)c2ccc(Cl)cc2)c1)c1ccco1	16.4µM*	-6.2%	-1.2%	-22.1%	-8.3
COc1ccc(NC(=O)C2(C)CCN2C(=O)CC2CCCC2)cc1OC (centres undefined)	-8.8%	17.7%	?	-24.1%	-2.5
Cc1[nH]n(-c2ccc(Br)cc2)c(=O)c1C=Nc1ccc(S(=O)(=O)Nc2nccs2)cc1	?	-28.1%	-20.2%	?	-6.1
C[C@@H]1CN([C@H](C)CO)C(=O)CCCn2cc(nn2)CO[C@H]1CN(C)S(=O)(=O)c1cccc(F)c1	-3.7%	0.7%	6.4%	3.2%	-12.2
COc1ccccc1-c1csc(Nc2ccc(Oc3ccccc3)cc2)n1	?	4.3%	1.4%	18.4µM*	6.9
C[C@@H]1CCCCO[C@H](CN(C)S(=O)(=O)c2cn(C)cn2)[C@@H](C)CN([C@H](C)CO)C(=O)c2cc(NC(=O)c3ccncc3)ccc2O1	6.0%	3.5%	-0.3%	5.2%	-13.2
CCOC(=O)c1cnc(SC2CC(=O)N(c3ccc(C)cc3)C2=O)nc1N (centres undefined)	4.11µM*	9.1%	-0.5%	3.26µM*	0.0
O=C(CSc1nc2c(sc3ccccc32)c(=O)n1CCCN1CCCC1)NCc1ccccc1	?	?	?	-61.6%	-99.6*
Cc1ccc(C2=NN3C(C(=O)c4ccccc4)Oc4ccccc4C3C2)cc1 (centres undefined)	?	-10.7%	-1.8%	?	-28.2
COc1cccc(-c2csc(Nc3ccc(Oc4ccccc4)cc3)n2)c1	?	-15.2%	-10.3%	?	-18.4
N#C/C(=C(/O)c1ccco1)c1nc2ccccc2s1	14.6µM*	?	?	?	-18.4
CC(=O)c1c(C)[nH]c(C(=O)OCc2ccccc2)c1C	20.6µM*	?	-2.5%	?	-2.6
COc1ccc(CCNC(=O)C2CCN(c3ncnc4c3nc3n4CCCCC3)CC2)c(OC)c1	0.1%	/	/	10.8%	/
Cc1ccc(C)c(NC(=O)C(=O)NCCc2csc3nc(-c4ccccc4C)nn23)c1	18.4µM*	/	/	?	/
SMILES	DT40 TDP1 no CPT	HT1080-NT tox	HT1080 IDH1KD tx	TDP1 cell CPT	IL1B secr inh
COc1cccc(C(=O)/C=C/Nc2ccc(S(=O)(=O)Nc3ccc(C(C)=O)cc3)cc2)c1	16.4µM*	-5.0%	-13.0%	?	0.0
Cc1ccc(C(=O)N2CCN(c3cccc(Cl)c3)CC2)cc1C	25.9µM*	?	?	?	15.9
Cc1oc2c(c1C(=O)Nc1ccc(OC(F)(F)F)cc1)C1=NCCN1C=N2	-3.4%	/	/	-2.0%	/
CCC(Sc1nnc(-c2ccc(F)cc2)c(-c2ccc(F)cc2)n1)C(=O)NC1CCCC1 (centres undefined)	?	/	/	-24.0%	/
Cc1ccnc2nc(C(=O)OCCOc3ccc(Cl)cc3)nn12	2.0%	17.1%	0.0%	5.1%	?
Cc1nc2cc(NC(=O)Nc3ccc(Br)cc3)ccc2o1	23.1µM*	-6.7%	?	?	0.0
CC(C)Cc1ccc(CN2CCCC(NC(=O)c3ccoc3)C2)cc1 (centres undefined)	13µM*	0.0%	-7.1%	11.6µM*	-8.1
Oc1[nH]c(=S)sc1/C=C1\C(c2ccccc2)=Nc2ccccc21	?	?	?	?	-25.6
Cc1ccc(S(=O)(=O)CCC(=O)NCCC2=CCCCC2)cc1	-7.3%	0.3%	3.3%	12.6%	20.6
Oc1ccc(-c2cnccn2)cc1CN1CCN(C2CCCCC2)CC1	-21.4%	/	/	-75.1%[9.04 µM]	/
O=C(Cc1ccc(Cl)cc1Cl)NC1CCCCCC1	?	-10.5%	-5.2%	-27.4%	-24.3
CCC1CN(C(=O)N2CCC(C(=O)NCc3ccc(N(C)C)cc3)CC2)c2ccccc2O1 (centres undefined)	?	/	/	16.4µM*	/
O=C(NCC(O)c1nc2ccccc2[nH]1)c1cc([N+](=O)[O-])ccc1F (centres undefined)	?	-16.3%	-16.6%	?	-86.6*
COc1ccc(-c2nn(-c3ccccc3)cc2C(=O)Nc2ccccc2OC)cc1	20.6µM*	/	/	16.4µM*	/
CN(c1ccccc1)S(=O)(=O)c1ccc(C(=O)NCCc2ccc(F)cc2)cc1	-23.4%	-10.9%	-6.0%	-8.5%	29.5
Cc1ccc(C)c(N)c1	1.9%	20.7%	-0.7%	-16.1%	17.8
